Data published in PubChem BioAssay (NCATS).
Inconclusive results are not listed. Activity calls are given as the source filed them. Unless noted, the call rests on the fitted dose curve; in most records, active means well fitted curve in either direction with a large enough effect (not every such curve was filed as active); inconclusive means small, poorly fitted or top-dose-only effect, or another doubt; inactive means flat fitted curve, though single readings scatter.

Assays:
[1] = target: Lysosomal acid glucosylceramidase (Homo sapiens) (UniProt P04062); assay: Glucocerebrosidase-p2 (AID 348; in the data active means potency below about 10 µM; further: potency means the concentration at half of the fitted maximal effect); settings: purified GBA, blue fluorogenic substrate, 40 min
Lysosomal acid glucosylceramidase (Homo sapiens), sequence (P04062 whole entry, looked up): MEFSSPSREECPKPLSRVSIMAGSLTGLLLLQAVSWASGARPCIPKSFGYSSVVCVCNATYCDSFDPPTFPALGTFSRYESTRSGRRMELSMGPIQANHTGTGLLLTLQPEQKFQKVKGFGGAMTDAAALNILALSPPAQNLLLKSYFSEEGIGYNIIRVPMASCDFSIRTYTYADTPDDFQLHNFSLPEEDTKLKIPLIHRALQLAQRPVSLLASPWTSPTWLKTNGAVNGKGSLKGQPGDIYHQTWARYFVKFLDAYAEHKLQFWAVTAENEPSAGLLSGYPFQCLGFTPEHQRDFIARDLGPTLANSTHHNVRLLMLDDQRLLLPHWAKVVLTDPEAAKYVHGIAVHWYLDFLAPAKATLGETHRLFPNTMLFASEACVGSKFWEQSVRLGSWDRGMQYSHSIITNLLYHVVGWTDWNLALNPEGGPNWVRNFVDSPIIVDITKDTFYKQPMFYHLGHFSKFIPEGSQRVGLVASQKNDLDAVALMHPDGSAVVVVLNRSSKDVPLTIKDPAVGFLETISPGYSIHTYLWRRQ
Outline: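 Compounds titrated from 0.6 nM upwards against 0.2 nM enzyme in pH 5.9 citric acid/KH2PO4, taurocholate, tween-20; blue fluorogenic substrate 80 uM, 40 min room temperature, stopped and read Ex 365/Em 440 for AC50.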

[2] = AP1 Signaling Pathway (AID 357); settings: ME-180 AP-1-bla reporter, EGF-induced, beta-lactamase ratio, 5 h; at 7.69 µM (top of the series) unless noted; further: on the % scale 0 is the no-effect control and ±100 the full control effect
Outline: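 ME-180 cells with beta-lactamase reporter under AP-1 response element, stimulated with EC50 EGF; compounds tested in titration series, 5 h at 37 °C. CCF4 substrate added 2.5 h at room temperature; 460/530 nm emission ratio gave %activity and AC50.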

[3] = target: Cytochrome P450 1A2 (Homo sapiens) (UniProt P05177); assay: p450-cyp1a2 (AID 410; calls by dose curve; further: potency means the concentration at half of the fitted maximal effect;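 on activity change, negative = inhibition: -100% = full effect of reference inhibitor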); settings: recombinant CYP1A2, luciferin-ME demethylation, luminescence; series mostly up to 11.4 µM
Cytochrome P450 1A2 (Homo sapiens), sequence (P05177 whole entry, looked up): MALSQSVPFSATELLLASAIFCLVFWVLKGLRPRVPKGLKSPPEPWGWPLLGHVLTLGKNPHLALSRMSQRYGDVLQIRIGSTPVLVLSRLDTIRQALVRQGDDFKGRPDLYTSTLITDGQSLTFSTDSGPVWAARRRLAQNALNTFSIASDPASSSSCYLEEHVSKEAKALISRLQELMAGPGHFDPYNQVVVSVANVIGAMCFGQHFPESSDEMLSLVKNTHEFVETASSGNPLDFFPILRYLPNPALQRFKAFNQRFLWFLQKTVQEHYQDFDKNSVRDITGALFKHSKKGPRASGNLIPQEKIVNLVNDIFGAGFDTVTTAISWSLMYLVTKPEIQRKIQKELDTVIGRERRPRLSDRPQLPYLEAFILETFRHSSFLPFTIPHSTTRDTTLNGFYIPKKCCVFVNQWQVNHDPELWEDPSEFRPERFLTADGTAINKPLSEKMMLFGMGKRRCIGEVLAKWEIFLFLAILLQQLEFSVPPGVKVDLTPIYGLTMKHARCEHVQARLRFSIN
Outline: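 20nM CYP1A2 with 100uM Luciferin-ME (at Km) in 100mM KPO4; compound preincubated 10 min, NADPH regeneration added, 60 min at room temperature. Luciferin quantified by luminescence after detection reagent; normalized to 57 uM furafylline.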

[4] = NFAT Signaling Pathway (AID 444); settings: Jurkat NFAT-bla M1, carbachol, beta-lactamase ratio, 5 h; at 7.69 µM (top of the series) unless noted;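 further: carbachol stimulus at about its EC50 of 1 µM final; on the % scale 0 is the no-effect control and ±100 the full control effect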
Outline: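 Read-out: CCF4 FRET ratio (460 nm/530 nm) after 1 h RT dye loading, used for %activity and AC50 from titration series. Cells: Jurkat NFAT-β-lactamase/M1 line, treated with compound plus 1 uM carbachol for 5 h, 37 °C.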

[5] = target: Glucocorticoid receptor (Homo sapiens) (UniProt P04150); assay: GR-GFP Redistribution (AID 450;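 active means compounds whose dose series gives a full or clear partial fitted curve of increased nuclear translocation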; further: potency means the concentration at half of the fitted maximal effect); settings: U2OS GR-GFP nuclear translocation, laser cytometry, 2 h
Glucocorticoid receptor (Homo sapiens), sequence (P04150 whole entry, looked up, the tested form may be a part): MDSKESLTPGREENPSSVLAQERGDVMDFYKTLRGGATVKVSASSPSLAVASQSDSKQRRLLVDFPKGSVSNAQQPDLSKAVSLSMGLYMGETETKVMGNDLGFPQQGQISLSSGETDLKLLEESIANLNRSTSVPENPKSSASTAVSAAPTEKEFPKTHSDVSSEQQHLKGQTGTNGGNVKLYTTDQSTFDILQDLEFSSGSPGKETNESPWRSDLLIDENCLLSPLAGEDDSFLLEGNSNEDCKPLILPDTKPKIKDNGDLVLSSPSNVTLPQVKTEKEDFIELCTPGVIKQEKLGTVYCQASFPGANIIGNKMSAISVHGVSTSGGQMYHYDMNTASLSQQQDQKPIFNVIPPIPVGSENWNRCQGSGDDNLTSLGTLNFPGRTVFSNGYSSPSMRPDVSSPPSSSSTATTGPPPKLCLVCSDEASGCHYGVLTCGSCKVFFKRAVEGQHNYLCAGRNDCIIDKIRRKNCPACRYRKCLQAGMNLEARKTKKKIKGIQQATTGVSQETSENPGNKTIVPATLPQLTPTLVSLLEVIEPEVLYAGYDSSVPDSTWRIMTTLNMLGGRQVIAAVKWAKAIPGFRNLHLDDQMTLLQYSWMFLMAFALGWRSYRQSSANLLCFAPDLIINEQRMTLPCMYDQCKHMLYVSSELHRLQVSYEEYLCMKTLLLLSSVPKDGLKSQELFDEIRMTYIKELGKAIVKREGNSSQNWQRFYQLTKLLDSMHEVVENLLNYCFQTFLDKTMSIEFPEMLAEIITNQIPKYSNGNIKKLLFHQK

[6] = target: Glucocorticoid receptor (Homo sapiens) (UniProt P04150); assay: GR-EFC Redistribution (AID 451; calls by dose curve; further: potency means the concentration at half of the fitted maximal effect); settings: CHO-K1 GR-EFC translocation, beta-gal luminescence, 2 h
Outline: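 Translocation of GR-ED fusion to nuclear EA restores b-gal, read by luminescence after 1 h room-temperature detection. Engineered CHO-K1 biosensor cells, 1,000/well, exposed 2 h at 37 C to titrations up to 46 uM final.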

[7] = target: 3',5'-cyclic-AMP phosphodiesterase 4B (Homo sapiens) (UniProt Q07343); assay: qHTS Assay for Inhibitors of PDE-IV (AID 607; active means well fitted activation curve with a large enough effect in the main read-out, with a control signal flat, not every such curve was filed as active; further: % of control where 0% means no effect); settings: HEK293 ACTOne CNG channel cells, membrane potential fluorescence; series mostly up to 22.9 µM
3',5'-cyclic-AMP phosphodiesterase 4B (Homo sapiens), sequence (Q07343 whole entry, looked up): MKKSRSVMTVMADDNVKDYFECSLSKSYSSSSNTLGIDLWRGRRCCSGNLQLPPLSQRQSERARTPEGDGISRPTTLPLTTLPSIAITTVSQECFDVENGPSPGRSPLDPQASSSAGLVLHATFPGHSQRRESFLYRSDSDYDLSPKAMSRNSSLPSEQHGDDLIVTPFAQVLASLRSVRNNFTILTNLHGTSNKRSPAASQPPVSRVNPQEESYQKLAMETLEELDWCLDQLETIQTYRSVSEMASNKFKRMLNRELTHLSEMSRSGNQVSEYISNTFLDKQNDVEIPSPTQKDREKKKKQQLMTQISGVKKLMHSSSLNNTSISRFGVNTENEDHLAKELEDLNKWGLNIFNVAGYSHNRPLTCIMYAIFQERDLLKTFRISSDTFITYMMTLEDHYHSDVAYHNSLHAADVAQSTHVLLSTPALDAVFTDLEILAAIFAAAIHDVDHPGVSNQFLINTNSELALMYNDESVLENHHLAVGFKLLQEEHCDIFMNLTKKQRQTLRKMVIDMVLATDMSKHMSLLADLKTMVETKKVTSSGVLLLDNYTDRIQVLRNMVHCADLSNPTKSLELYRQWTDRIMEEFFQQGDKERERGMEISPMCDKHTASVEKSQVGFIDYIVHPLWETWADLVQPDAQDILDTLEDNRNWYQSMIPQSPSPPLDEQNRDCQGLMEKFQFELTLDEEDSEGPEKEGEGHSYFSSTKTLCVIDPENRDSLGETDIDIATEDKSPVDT
Outline: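 Live HEK293 cells with a modified cyclic nucleotide-gated (CNG) channel report intracellular cAMP via membrane-potential dye fluorescence (ex 535/em 590 nm). Endogenous PDE-IV was targeted. Compounds were tested at up to 22.9 uM final; RO 20-1724 100 uM served as control.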

[8] = target: Cytochrome P450 3A4 (Homo sapiens) (UniProt P08684); assay: qHTS Assay for Inhibitors and Substrates of Cytochrome P450 3A4 (AID 884; active means well fitted curve in the direction sought with a large enough effect; an effect the other way counts as inactive or inconclusive; further: potency means the concentration at half of the fitted maximal effect; nearly all actives have a fitted effect of over 50% in size); settings: recombinant CYP3A4, Luciferin-PPXE luminescence; series mostly up to 57.1 µM
Cytochrome P450 3A4 (Homo sapiens), sequence (P08684 whole entry, looked up): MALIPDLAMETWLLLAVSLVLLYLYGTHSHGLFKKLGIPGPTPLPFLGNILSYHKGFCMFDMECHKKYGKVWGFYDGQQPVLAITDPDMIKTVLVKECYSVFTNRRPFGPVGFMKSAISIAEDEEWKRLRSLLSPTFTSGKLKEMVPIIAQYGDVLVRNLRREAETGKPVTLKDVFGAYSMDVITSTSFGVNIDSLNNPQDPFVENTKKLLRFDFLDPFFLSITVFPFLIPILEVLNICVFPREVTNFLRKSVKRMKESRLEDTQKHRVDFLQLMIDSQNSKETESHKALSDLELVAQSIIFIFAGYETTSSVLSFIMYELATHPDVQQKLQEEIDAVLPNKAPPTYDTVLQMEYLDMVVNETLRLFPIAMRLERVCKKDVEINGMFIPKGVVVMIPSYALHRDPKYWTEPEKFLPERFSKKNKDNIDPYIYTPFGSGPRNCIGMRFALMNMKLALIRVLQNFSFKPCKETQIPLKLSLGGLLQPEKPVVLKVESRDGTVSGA
Outline: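 20 nM human CYP3A4 with 25 uM Luciferin-PPXE (at KM) in 200 mM KPO4, preincubated 10 min with compound; NADPH regeneration started a 60 min RT reaction. Luciferin detected by luminescence, normalized to 57 uM ketoconazole as full inhibition.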

[9] = target: Cytochrome P450 3A4 (Homo sapiens) (UniProt P08684); assay: qHTS Assay for Activators of Cytochrome P450 3A4 (AID 885; active means well fitted curve in the direction sought with a large enough effect; an effect the other way counts as inactive or inconclusive; further: nearly all actives have a fitted effect of over 65% in size); settings: recombinant CYP3A4, Luciferin-PPXE luminescence, 60 min; series mostly up to 11.4 µM
Outline: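 Quantitative HTS format: compounds preincubated with 20nM human CYP3A4 and Luciferin-PPXE substrate at KM, reaction started by NADPH regeneration, stopped after 60 min, luciferase luminescence read 20 min later.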

[10] = Stat Signaling Pathway (AID 446); settings: ME-180 (cervical carcinoma) SIE beta-lactamase reporter, IL-6 stimulated, 5 h; at 7.69 µM (top of the series) unless noted;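 further: ME-180 cervical cancer cells given 40 pM IL-6 alongside compound; SIE-controlled beta-lactamase reporter measured as 460/530 nm FRET emission ratio; on the % scale 0 is the no-effect control and ±100 the full control effect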
Outline: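 IL-6/STAT signaling read in ME-180 cells via an SIE beta-lactamase reporter. Stimulus was 40 pM IL-6 (its AC50) for 5 hrs, so both activation and inhibition register.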

[11] = target: Mitogen-activated protein kinase 10 (Mus musculus) (UniProt Q61831); assay: JNK3 AlphaScreen Assay (AID 530); settings: JNK3 lysate, c-Jun phosphorylation; series mostly up to 11.4 µM;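 further: kinase came from lysate of stimulated human HepG2 cells; signal reports phosphorylation of biotinylated GST-cJun 1-79 at Ser73 with 10 µM ATP; on the % scale 0 is the no-effect control and ±100 the full control effect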
Outline: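 Compound titrations were preincubated 15 minutes at room temperature with substrate, antibody and pre-activated JNK3-containing HepG2 lysate. Reactions were started with 10 uM ATP and stopped with EDTA-containing bead buffer for AlphaScreen detection.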

Cn1c(Sc2ccc(-c3cccnc3)n2C)ccc1-c1cccnc1
inactive: Potency [1] > 11.4 µM | activity change, negative = inhibition [2] 1.8% | activity change, negative = inhibition [4] -29.9% | Potency [5] > 46 µM | Potency [6] > 9.22 µM | Potency [7] | Potency [9]
active: Potency [3] 0.398 µM | Potency [8] 0.631 µM

O=C(O)c1ccccc1C1c2ccccc2Oc2ccccc21
inactive: Potency [1] > 11.4 µM | activity change, negative = inhibition [2] 2.36% | activity change, negative = inhibition [3] -20.4% [at 2.29 µM] | activity, negative = inhibition [10] 0.279% | Potency [5] > 46 µM | Potency [6] > 9.22 µM | Potency [11] | Potency [7]

O[C@@H](c1cc(C(F)(F)F)nc2c(Cl)cc(Cl)cc12)[C@@H]1CCCCN1
inactive: Potency [1] > 11.4 µM | activity change, negative = inhibition [2] 14.2% | activity, negative = inhibition [10] -0.0324% | Potency [5] > 46 µM | Potency [6] > 9.22 µM | Potency [11] | Potency [7]
active: Potency [3] 3.98 µM

OCCN(CCO)c1ncnc2nc[nH]c12
inactive: Potency [1] > 11.4 µM | activity change, negative = inhibition [2] -2.15% | Potency [3] | activity, negative = inhibition [10] -0.624% | Potency [5] > 46 µM | Potency [6] > 9.22 µM | Potency [11] | Potency [7]

C[C@H](Br)C(=O)c1ccc2cc(Br)c3ccccc3c2c1
inactive: Potency [1] > 11.4 µM | activity change, negative = inhibition [2] -18.5% | activity, negative = inhibition [10] -2.19% | Potency [5] > 46 µM | Potency [6] > 9.22 µM | Potency [11] | Potency [7]
active: Potency [3] 0.158 µM

O=C1C=CC(=Nc2cccc3c(N=C4C=CC(=O)O4)cccc23)O1
inactive: Potency [1] > 11.4 µM | activity change, negative = inhibition [2] 5.25% | Potency [3] | activity, negative = inhibition [10] -22.4% | Potency [5] > 46 µM | Potency [6] > 9.22 µM | Potency [11] | Potency [7]

COc1ccc2c3c(ccc2c1)N[C@H](C(=O)O)CC3
active: Potency [3] 0.501 µM
inactive: Potency [1] > 11.4 µM | activity change, negative = inhibition [2] -4.14% | activity, negative = inhibition [10] -6.67% | Potency [5] > 46 µM | Potency [6] > 9.22 µM | Potency [11] | Potency [7]

Cc1cc2ccccc2c[n+]1CC(O)C[n+]1cc2ccccc2cc1C
inactive: Potency [1] > 11.4 µM | activity change, negative = inhibition [2] -5.85% | Potency [3] | activity, negative = inhibition [10] 4.97% | Potency [5] > 46 µM | Potency [6] > 9.22 µM | Potency [11] | Potency [7]

c1ccc([P+](CC[P+](c2ccccc2)(c2ccccc2)c2ccccc2)(c2ccccc2)c2ccccc2)cc1
inactive: Potency [1] > 11.4 µM | activity change, negative = inhibition [2] 1.2% | Potency [3] | activity, negative = inhibition [10] 7.49% | Potency [5] > 46 µM | Potency [6] > 9.22 µM | Potency [11] | Potency [7]

Cc1c2cc[n+](CCN3CCCCC3)cc2c(C)c2c1[nH]c1ccc(O)cc12
active: Potency [3] 2.51 µM
inactive: Potency [1] > 11.4 µM | activity change, negative = inhibition [2] 9.2% | activity, negative = inhibition [10] 17.1% | Potency [5] > 46 µM | Potency [6] > 9.22 µM | Potency [11] | Potency [7]

O[C@@H](c1cc([C@@]23C[C@H]4CC[C@@H]2C[C@H](C4)C3)nc2c(Cl)cc(Cl)cc12)[C@@H]1CCCCN1
inactive: Potency [1] > 11.4 µM | activity change, negative = inhibition [2] 1.64% | activity change, negative = inhibition [3] -10.5% [at 2.29 µM] | activity, negative = inhibition [10] 0.88% | Potency [5] > 46 µM | Potency [6] > 9.22 µM | Potency [11] | Potency [7]

O=C1[C@@H]2[C@@H](C(=O)N1c1ccc(OCc3ccccc3)cc1)[C@@H]1c3ccccc3[C@@H]2[n+]2ccccc21
inactive: Potency [1] > 11.4 µM | activity change, negative = inhibition [2] -1.52% | Potency [3] | activity, negative = inhibition [10] 4.93% | Potency [5] > 46 µM | Potency [6] > 9.22 µM | Potency [11] | Potency [7]

S=C(S)NCCN1CCNCC1
inactive: Potency [1] > 11.4 µM | activity change, negative = inhibition [2] -1.68% | Potency [3] | activity, negative = inhibition [10] -9.45% | Potency [5] > 46 µM | Potency [6] > 9.22 µM | Potency [11] | Potency [7]

Cc1ccc(N2CCN(CCC(=O)O)CC2)cc1
inactive: Potency [1] > 11.4 µM | activity change, negative = inhibition [2] 4.25% | Potency [3] | activity, negative = inhibition [10] 2.74% | Potency [5] > 46 µM | Potency [6] > 9.22 µM | Potency [11] | Potency [7]

CC1(CCC(=O)OC2CCCCC2)OCCO1
inactive: Potency [1] > 11.4 µM | activity change, negative = inhibition [2] 4.96% | Potency [3] | activity, negative = inhibition [10] 4.55% | Potency [5] > 46 µM | Potency [6] > 9.22 µM | Potency [11] | Potency [7]
